# Assay outcomes as filed in PubChem BioAssay.
# MK inhibit = blocks S. pneumoniae mevalonate kinase | purified MK, PK/LDH-coupled NADH absorbance 340 nm | inhibition, % at 10 µM | 65,000 tested, 0.48% active;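 active = ranked among the strongest by inhibition in the single 10 µM screen, a fixed top-ranked set picked for dose follow-up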
# Spn DPM-DC inh = S. pneumoniae DPM-DC inhibition; purified DPM-DC, PK/LDH coupled NADH fluorescence; 65,000 tested, 0.49% active; calls only at 10 µM; AID 556;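 active = the 320 compounds with the highest percent inhibition in the single-dose primary screen, excluding strongly autofluorescent ones, cut at about 32% in these data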;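 note: kinetic rate of NADH fluorescence loss reporting ADP formed by the decarboxylase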
# Abs 340nm = absorbance at 340 nm; compound absorbance at 340 nm, fold over control; fold change at 10 µM; 65,000 tested, under 10 active; AID 708;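 active = at 10 µM dose, initial 340 nm absorbance at least 2 fold that of control wells; inactive = change under 2 fold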;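 note: initial absorbance extrapolated from kinetic A340 decline of NADH oxidation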
# Spn PMK inh = inhibitors of Streptococcus pneumoniae phosphomevalonate kinase. purified PMK, PK/LDH-coupled NADH absorbance 340 nm. inhibition, % at 10 µM. 65,000 tested, 0.49% active;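 active = top-ranked compounds by inhibition in the single 10 µM screen, taking a fixed number of the strongest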;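 note: 0% = full reaction with DMSO carrier and 100% = background rate without enzyme reaction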
# Autofluor 339 = intrinsic fluorescence of library compounds, ex339/em460 – biochemical, MLSMR library, data from DPM-DC assay, artefact control, profiling panel | 65,000 tested, 5.5% active | fluorescence fold increase at 10 µM | compound autofluorescence, ex339/em460 nm, NADH buffer; active compounds read high; 1 = no-compound wells, NADH background;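 active = at 10 µM, mean starting fluorescence two-fold or more over control wells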;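 note: signal is the first read of a kinetic run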
# NADH enzymes = inhibition of NAD/NADH coupling enzymes, library profiling; IC50, µM (highest dose often 10 µM), for inactives: at the top dose inhibition; 65,000 tested, 0.02% active; coupled PK/LDH NADH assays, four targets; AID 774;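 active = single-dose screening hits from any of four coupled enzyme assays that gave an IC50 when retested across doses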;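 note: the DPM-DC format reads NADH fluorescence rather than 340 nm absorbance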
# * marks the source's active call; other numbers are inactive results; i = inactive; nt = no result shown; + = active, no number. A selection: hits, their analogues and other compounds. The true share with any hit is near 6.3%.
SMILES,MK inhibit,Spn DPM-DC inh,Abs 340nm,Spn PMK inh,Autofluor 339,NADH enzymes
O=C(Nc1ccc(-c2nc3ncccc3o2)cc1)c1ccco1,11,+,1.4,5,2.6*,20%
Nc1ccc2oc(-c3ccccn3)nc2c1,0,i,1.1,11,1.1,4%
CCn1c2ccccc2c2nnc(SCC(=O)NC(C(=O)OC)C(C)C)nc21 (configuration not stated),9,i,1,13,1.1,7%
CCCCc1cc(=O)oc2cc(OCc3nn[nH]n3)c(Cl)cc12,3,i,1.1,12,2.5*,7%
N#Cc1nc(-c2ccc(F)cc2)oc1NCCN1CCOCC1,9,nt,1.1,3,2.1*,6%
Cc1ccc(Cc2c(C)nc3c(C(=O)O)cnn3c2C)cc1,3,i,0.99,16,1.6,5%
Cc1cccc(C2Nc3ccccc3C(=O)N2c2ccccc2)n1 (configuration not stated),3,nt,1.1,3,2.2*,3%
O=C(CSc1nc2cc(Cl)ccc2s1)N1CCN(C(=O)c2ccco2)CC1,0,i,0.98,3,1,4%
Cc1cc(NC(=O)c2cc(-c3cccnc3)nc3c(C)c(C)ccc23)no1,3,i,1.1,5,2.9*,3%
CCCCCn1c(=NC(C)=O)c(C#N)cc2c(=O)n3cccc(C)c3nc21,0,nt,1.1,10,3.6*,5%
Cc1cc(=O)oc2cc(OC(C)C)ccc12,6,nt,1.1,3,2.1*,5%
CC(=O)c1cccc(NC(=O)c2cc3nc(C)cc(C)n3n2)c1,5,i,1,7,2.5*,10%
N#Cc1c(N2CCOCC2)nc(-c2ccco2)c2c1CCCC2,10,nt,1.1,0,2.3*,5%
CCOC(=O)N1CCN(C(=O)c2cn(CCOC)c(=O)c3c2c2ccccc2n3C)CC1,7,nt,1.1,9,4.3*,8%
COc1ccc(-c2cc(C(=O)Nc3ccccc3SC)no2)cc1OC,3,i,1.1,10,2.2*,5%
Cn1c(=O)n(CC(=O)NC2CCCCC2)c(=O)c2ccccc21,0,i,1,13,1.1,4%
COc1ccc(NS(=O)(=O)c2cccc(-c3nnc4n3CCCCC4)c2)cc1,4,i,1,0,1.1,1%
COC(=O)c1ccc(Cl)c(NC(=O)CN(c2ccc3c(c2)OCO3)S(C)(=O)=O)c1,4,i,1,7,1.1,4%
COc1cccc(NC(=O)c2oc3ccccc3c2NC(=O)C(C)(C)C)c1,6,i,1.1,6,1.8,4%
NC(=O)CSc1nnc(-c2ccc(S(=O)(=O)N3CCOCC3)cc2)n1CC1CCCO1 (configuration not stated),12,i,0.96,14,1.1,9%
Cc1cc(C)c2c(=O)n(CC(=O)N3CCC(Cc4ccccc4)CC3)sc2n1,19,+,0.99,7,1.2,12%
N#Cc1ccc(-c2ccc(OCC(O)Cn3nnc4ccccc43)cc2)cc1 (configuration not stated),12,i,1,0,1.2,4%
CCOC(=O)c1[nH]c2ccc(C)cc2c1NC(=O)CN1CCCCC1,10,i,1,2,1.8,6%
COc1ccc(Cn2c(CCCO)nc3ccccc32)cc1OC,5,i,1,0,1,1%
Cc1cc(-n2c(=O)c(C#N)cc3c(=O)n4cccc(C)c4nc32)no1,7,nt,1,0,4*,4%
SMILES,MK inhibit,Spn DPM-DC inh,Abs 340nm,Spn PMK inh,Autofluor 339,NADH enzymes
CCN(CC)c1ccc(C2C(C(=O)OCCOC(C)C)=C(C)NC3=C2C(=O)CCC3)cc1 (configuration not stated),0,i,1.1,0,1.4,4%
CC1(C)CC(=O)C2=C(C1)N(Cc1ccco1)C(=O)C2(O)C(F)(F)F (configuration not stated),11,i,1,6,1.1,6%
COc1ccc2oc(C(=O)C3CC3)c(NC(=O)CCCN3C(=O)c4ccccc4C3=O)c2c1,3,i,1.1,0,1.1,2%
CCOC(=O)c1cnc(-n2nc(C)cc2C)nc1NC,4,i,1,11,1.9,10%
COc1cc(OC)c(OC)cc1/C=N/n1c(C)nnc1C,9,nt,1.1,10,2.2*,10%
Cc1ccc(OCC(=O)Nc2ccc(O)c(-c3nc4ccccc4o3)c2)cc1,3,nt,1.1,10,2,7%
COC(=O)Cc1c(C)c2ccc(OCC(=O)N3CCOCC3)cc2oc1=O,2,nt,1.1,3,2.9*,1%
O=C(Nc1c(C(=O)Nc2cccc(F)c2)oc2ccccc12)c1ccc2c(c1)OCO2,0,nt,1.1,6,5*,3%
Cc1cccn2c(=O)c3cc(C#N)c(=N)n(Cc4ccncc4)c3nc12,7,i,1,7,1.1,5%
Cc1coc2c(C)c3oc(=O)c4c(c3cc12)CCCC4,0,i,1,2,1.3,1%
CN1CCN(CCCNC(=O)c2cc3c(=O)n(C)c4ccccc4c3s2)CC1,12,nt,1.2,0,2.1*,6%
Cc1ccccc1Nc1cc2ccccc2c(=O)[nH]1,0,nt,1,4,2.8*,13%
CCNc1nc(Oc2ccccc2)nc(OC(C)C(=O)OCC)n1 (configuration not stated),6,i,1,7,1.1,7%
Cc1ccc(Cl)cc1NC(=O)CC(O)(C(F)(F)F)C(F)(F)F,6,i,1.1,0,1.1,2%
COc1ccc(OC)c(NC(=O)C2CC(C)=C(C)CC2C(=O)O)c1 (configuration not stated),3,i,1,1,1,2%
c1ccc(Cc2nnc3sc(-c4ccc5c(c4)OCO5)nn23)cc1,6,nt,1.1,4,3.5*,5%
COCCn1c(N)c(C(=O)NCc2cccs2)c2nc3ccccc3nc21,4,nt,1.1,8,3.7*,6%
COc1ccc2[nH]c3c(NCCN4CCCCC4)ncnc3c2c1,5,nt,1.1,8,3.7*,7%
O=C(Nc1nncs1)C1c2ccccc2Oc2ccccc21,4,i,1,18,1.1,7%
Clc1ccc(COc2ccccn2)c(Cl)c1,0,i,1.1,0,1.1,0%
CCn1c(SCC(=O)Nc2ccc(NC(=O)c3ccco3)c(OC)c2)nc2ccccc2c1=O,0,nt,1,9,5.2*,5%
